Data as given in PubChem BioAssay AID2315 (National Center for Advancing Translational Sciences (NCATS), 2010).
Out of some 290,000 compounds screened, about 27,000 (9.3%) were called active. Cut-off read from the data, not from the text of the source: active = inhibition mostly above about 28% (no sharp cut-off); inactive = mostly below about 43%. The entries come from a sample that favours actives as a whole. Where a SMILES comes first, the peptide text is derived from it. [ ]: non-standard residue; d: D form. The star is where a group is joined. ξ: configuration not given here. Cbz = O=C(OCc1ccccc1)*; ξL = CC(C)CC(N)C(=O)O; ξP = O=C(O)C1CCCN1

Experiment: A qHTS for Small Molecule Inhibitors of Shiga Toxin; note: 0% is about no effect
Conditions: Vero cells, Shiga toxin protein synthesis inhibition reporter; at 38.7 µM, stronger effect = higher value

Row | SMILES | inhibition
1 | CN(C(=O)C1CCOC1)c1nnc(-c2cccnc2)s1 (centres undefined) | 22% (active)
2 | CC(C)OCCCNC(=S)N1CCC(C(=O)c2ccc3c(c2)OCCO3)CC1 | -16.4% (inactive)
3 | CC1CCCCN1CCCNc1ccc(C(CC(N)=O)NC(=O)c2ccccc2)cc1[N+](=O)[O-] (centres undefined) | -3.52% (inactive)
4 | O=C(COC(=O)CNC(=O)c1ccccc1F)NCC(F)(F)F | 16.2% (inactive)
5 | O=C(c1cc2ccccc2o1)N1CCN(c2cccc(C(F)(F)F)c2)CC1 | -15.8% (inactive)
6 | Cc1ccc(N=Cc2c(O)cc(C)oc2=O)c(C)c1 | -1.09% (inactive)
7 | CCOc1ccc(OCC)c(-c2c(=O)n(OCc3ccc(Cl)cc3)c3ccccc3[n+]2[O-])c1 | 10.2% (inactive)
8 | NC(=O)Cn1c(=O)oc2ccccc21 | 18.3% (inactive)
9 | Cc1cc2cc3c(cc2nc1SCC(=O)Nc1c(C)cccc1C)CCC3 | -6.77% (inactive)
10 | CC(=O)C1=C(C)NC(=O)NC1c1ccc2c(c1)OCO2 (centres undefined) | 2.18% (inactive)
11 | Cc1cc(C(=O)COC(=O)C2CC2)c(C)n1-c1ccc(F)cc1 | 52.6% (active)
12 | Cc1cccc(NC(=O)c2sc(-c3ccccc3)nc2-c2ccc([N+](=O)[O-])cc2)c1 | -1.42% (inactive)
13 | O=C(NNC(=O)c1ccccc1[N+](=O)[O-])Nc1ccccc1C(F)(F)F | -6.67% (inactive)
14 | CCOC(=O)c1sc(=NC(=O)/C=C/c2cccs2)n(C)c1C | 88% (active)
15 | COCCn1c(=NC(=O)c2ccccc2[N+](=O)[O-])sc2cc(S(C)(=O)=O)ccc21 | 21.4% (active)
16 | CCOC(=O)C1CCN(C(=O)COc2cccc3ccccc23)CC1 | 34.7% (active)
17 | Cc1cc(=O)oc2cc(OCC(=O)N3CCN(c4ccc(F)cc4)CC3)c(Cl)cc12 | -2.97% (inactive)
18 | O=C(Nc1ccccc1)c1ccccc1NC(=O)C(F)(F)F | 52.8% (inactive)
19 | CC(C)CC(NC(=O)C1CCCN1C(=O)[C@@H](C)NC(=O)OCc1ccccc1)C(=O)NCC(N)=O (some centres undefined) (Cbz-[dA][ξP][ξL]G-NH2) | -3.42% (inactive)
20 | COc1cccc(C2Nc3cccc4cccc(c34)N2)c1 | -2.47% (inactive)

Row | SMILES | inhibition
21 | CCN(C(=O)CSc1nnc(-c2ccncc2)o1)c1ccccc1 | -4.1% (inactive)
22 | C=CCc1cccc(/C=N/NC(=O)COc2ccc(-n3cnnn3)cc2)c1O | 19.1% (inactive)
23 | Cc1ccc(C)c(S(=O)(=O)N2CCCOC2CNC(=O)C(=O)NC2CCCCC2)c1 (centres undefined) | 20.6% (inactive)
24 | COc1ccc(C/C(C)=N/NC(=O)c2ccncc2)cc1 | 13.5% (inactive)
25 | CCNS(=O)(=O)c1ccc(NC(=O)Nc2cccc(OC)c2)cc1 | -33.1% (inactive)
26 | Cn1c(=O)c2c(nc(NCCNC(=O)c3ccco3)n2Cc2ccccc2F)n(C)c1=O | -9.7% (inactive)
27 | Cc1nnc(NC(=O)Nc2ccc(Cl)c(Cl)c2)s1 | -3.3% (inactive)
28 | Cc1cccc(NS(=O)(=O)c2ccc([N+](=O)[O-])cc2)n1 | 12.1% (inactive)
29 | O=C(COc1ccccc1)N1CCc2ccccc2C1 | 38.7% (inactive)
30 | CC1CCCC(C)N1C(=O)CSc1nnnn1C1CCCC1 (centres undefined) | 53.7% (active)
31 | COc1ccc(C=C(C#N)C#N)c(CSc2ccccn2)c1 | -2.53% (inactive)
32 | O=C(Nc1ccn(Cc2ccccc2F)n1)c1ccc(COc2ccc(Cl)cc2Cl)o1 | 21.8% (inactive)
33 | O=C(CC1SC(=Nc2ccccc2)N(Cc2ccccn2)C1=O)Nc1cccc(Cl)c1 (centres undefined) | 44.2% (active)
34 | CCC(C)NC(=O)CSC1=Nc2ccccc2C2=NC(CCC(=O)NCc3ccco3)C(=O)N12 (centres undefined) | -9.08% (inactive)
35 | CCOc1ccc2[nH]c(=O)c(CN(CCCO)S(=O)(=O)c3ccc(F)cc3)cc2c1 | -6.85% (inactive)
36 | CC(NS(=O)(=O)c1ccc(Cl)cc1)C(=O)Nc1ccc2c(c1)OCCO2 (centres undefined) | -5.73% (inactive)
37 | CC(C)NS(=O)(=O)c1ccc(NC(=O)c2cccnc2)cc1 | -10.5% (inactive)
38 | CCc1c(C)nc2cc(-c3cccs3)[nH]n2c1=O | 153% (active)
39 | COc1ccc(-c2nc3c(s2)CCc2onc(-c4ccc(OC)cc4)c2-3)cc1 | -4% (inactive)
40 | CN(CCC1CCOCC1)C(=O)CC1C(=O)NCCN1Cc1cccc(F)c1 (centres undefined) | -4.33% (inactive)

Row | SMILES | inhibition
41 | CC(C)C(=O)Nc1c(O)c2ccccc2[nH]c1=O | 23.1% (inactive)
42 | Cc1cccc(-n2cc(CN3CCN(C(=O)c4ncn[nH]4)CC3)c(-c3cccc(F)c3)n2)c1 | 63.8% (active)
43 | CC(=O)c1cnc(SCCN2C(=O)c3ccccc3C2=O)nc1C | -12.2% (inactive)
44 | O=C(CN1C(=O)COc2ccc(Cl)cc21)N1CCOCC1 | -1.98% (inactive)
45 | COc1cccc(CNc2ncc(-c3ccccc3)n2C)c1 | 20.5% (active)
46 | CC(C)c1nnc(NC(=O)COC(=O)/C=C/c2ccc([N+](=O)[O-])cc2)s1 | -13.2% (inactive)
47 | COc1ccc(CNS(=O)(=O)c2ccc(NC(=O)N3CCCCC3)cc2)cc1 | 1.93% (inactive)
48 | O=C(CCc1ccccc1F)N1CCN(c2ccccc2)CC1 | -0.211% (inactive)
49 | CC1CCN(C(=O)/C(=C\c2ccccc2F)NC(=O)c2ccccc2)CC1 | -2.65% (inactive)
50 | COCC(=O)Nc1c(C(=O)N2CCCC2)oc2ccccc12 | 3.56% (inactive)
51 | CC(C)c1cc(C(=O)O)n[nH]1 | 15.7% (inactive)
52 | Cc1cc(C)c2c3c(sc2n1)C(c1ccccc1)C(C#N)=C(N)O3 (centres undefined) | 16.2% (inactive)
53 | CC1(C)Cc2cccc(OCC(=O)NCc3ccccc3)c2O1 | 21.1% (inactive)
54 | CC(=O)c1cc(CN2CCC(n3nccc3NC(=O)c3ccccc3Cl)CC2)cs1 | -20.5% (inactive)
55 | O=C(NNS(=O)(=O)c1ccc([N+](=O)[O-])cc1)C1CCCCC1 | -11% (inactive)
56 | Cc1nnc(SCC(=O)Nc2cccc(N)c2)n1-c1ccccc1 | 4.15% (inactive)
57 | O=C(NCc1cccs1)C1CCN(S(=O)(=O)c2ccc(Cl)cc2)CC1 | -3.28% (inactive)
58 | CCOc1ccccc1/C=N/Nc1nc2ccccc2o1 | 49% (active)
59 | CCn1cc(CN2CCN(CC(C)(C)C)C(CCO)C2)c2ccccc21 (centres undefined) | 8.71% (inactive)
